Source: PubChem (several laboratories)
Jurkat NFkB inh: lowers PMA/ionomycin-induced NF-kB signal in Jurkat cells; inhibition, % at 4 µM; 330,000 compounds, 0.53% hits; PMA/ionomycin-induced NF-kB luciferase reporter, luminescence; in the data active = inhibition above about 50%
697 NFkB inh: inhibitors of the PMA/ionomycin-induced NF-kB reporter in 697 B cells. 697 B-cell NF-kB luciferase reporter, 16 h. 330,000 compounds, 0.33% hits. inhibition, % at 4 µM; in the data active = inhibition above about 35%
aSyn 5UTR inh: MLPCN primary screen, SNCA 5' untranslated region. inhibition, % (tested at 7.5 µM). AID 1813. alpha-synuclein 5'UTR reporter, inhibitor activity. 300,000 compounds, 0.82% hits; in the data active = inhibition above about 60%;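 note: H4 neuroglioblastoma cells stably carrying SNCA 5'UTR luciferase fusion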
ANO1 block: mouse TMEM16A channel inhibition, primary screen. HEK293 TMEM16A/YFP iodide influx fluorescence, ionomycin. normalized B-score (activity score, 25-100; higher = stronger inhibition) at 10 µM. 310,000 compounds, 1.2% hits. AID 588511;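 active = ratio plate-corrected score three or more library SD toward inhibition, starting fluorescence score within five deviations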;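 note: score derived from kinetic fluorescence span divided by baseline fluorescence per well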
Target sequence (Q8BHY3 whole entry, looked up): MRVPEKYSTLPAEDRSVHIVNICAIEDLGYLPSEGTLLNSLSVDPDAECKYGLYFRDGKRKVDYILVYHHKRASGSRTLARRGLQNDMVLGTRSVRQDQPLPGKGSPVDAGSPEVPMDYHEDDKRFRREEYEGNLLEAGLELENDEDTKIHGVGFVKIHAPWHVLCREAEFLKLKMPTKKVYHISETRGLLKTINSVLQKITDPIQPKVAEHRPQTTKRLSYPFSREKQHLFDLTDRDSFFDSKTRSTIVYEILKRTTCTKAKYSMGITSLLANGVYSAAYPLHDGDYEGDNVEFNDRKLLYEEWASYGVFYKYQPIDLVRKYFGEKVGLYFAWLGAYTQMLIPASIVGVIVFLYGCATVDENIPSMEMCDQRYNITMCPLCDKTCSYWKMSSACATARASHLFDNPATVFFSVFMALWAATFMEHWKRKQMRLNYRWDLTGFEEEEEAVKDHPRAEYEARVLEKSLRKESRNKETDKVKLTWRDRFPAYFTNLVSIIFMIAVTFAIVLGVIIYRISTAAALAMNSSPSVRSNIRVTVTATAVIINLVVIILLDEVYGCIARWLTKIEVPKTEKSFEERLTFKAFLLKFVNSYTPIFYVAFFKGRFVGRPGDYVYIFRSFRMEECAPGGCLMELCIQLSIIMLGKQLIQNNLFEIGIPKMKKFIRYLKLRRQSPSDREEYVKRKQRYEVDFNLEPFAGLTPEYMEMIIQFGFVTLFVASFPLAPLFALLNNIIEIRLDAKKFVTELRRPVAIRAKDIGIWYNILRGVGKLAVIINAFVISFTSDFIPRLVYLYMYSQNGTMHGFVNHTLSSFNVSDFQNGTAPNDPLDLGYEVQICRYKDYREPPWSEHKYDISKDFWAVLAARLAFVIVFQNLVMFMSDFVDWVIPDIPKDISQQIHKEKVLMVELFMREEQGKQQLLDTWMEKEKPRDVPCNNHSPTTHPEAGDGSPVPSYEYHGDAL
KLF5 inh: suppresses KLF5 promoter-driven expression. inhibition, % at 5 µM. DLD-1 KLF5 promoter-luciferase reporter, luminescence. 290,000 compounds, 0.23% hits. AID 1700;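 active = inhibition above a per-plate limit of that plate's mean compound inhibition plus 3 SD, cut at about 60% in these data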;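 note: higher means less KLF5 promoter-driven luciferase light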
ANO1 activ: activates or potentiates the mouse TMEM16A chloride channel; HEK293 TMEM16A/YFP-H148Q/I152L, iodide quench fluorescence; stronger effect = lower value; B-score at 10 µM; 340,000 compounds, 0.3% hits; AID 623877;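 active = fluorescence-ratio B-score plate-corrected deviation score at least 3 library SD below zero, with starting fluorescence score within 5 deviations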;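 note: channel opened by trigger with iodide after compound preincubation; score built on the fluorescence ratio of max minus min over baseline; more negative score means more quench and so TMEM16A activation or potentiation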
Jurkat NFkB conf: lowers PMA/ionomycin-induced NF-kB signal in Jurkat cells; shares compounds with Jurkat NFkB inh; inhibition, % at 4 µM; Jurkat NF-kB luciferase, 16 h; AID 435020; 2,700 compounds, 27% hits;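 active = inhibition reaching about 45% at 4 µM in either replicate, limit read from the data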
A number is an active result; n = inactive; x = no result shown. Only some compounds are listed: those with a hit (about 2.5% of all), similar ones and a draw of the others.

SMILES	Jurkat NFkB inh	697 NFkB inh	aSyn 5UTR inh	ANO1 block	KLF5 inh	ANO1 activ	Jurkat NFkB conf
O=C(CSc1nnc(-c2csc3c2CCCC3)o1)Nc1ccccc1	n	n	n	n	n	n	n
O=c1cc(-c2ccccc2Cl)oc2c(NS(=O)(=O)c3ccccc3C(F)(F)F)ccc(O)c12	n	n	n	n	x	n	x
CC1CCCCC12NC(=O)N(CC(=O)OCc1ccccc1F)C2=O (stereo unspecified)	n	n	x	x	x	n	x
NS(=O)(=O)c1ccc(CNC(=O)c2ccc3c(c2)OCO3)cc1	n	n	x	x	x	n	x
O=C(Nc1ccc(F)cc1)Nc1ccc2c(c1)CCC2	n	n	n	n	n	n	x
COc1ccc(NC(=O)NCc2ccc3c(c2)OCO3)cc1OC	n	n	n	n	n	n	x
O=C(C1=C[C@@H](c2csc3ccccc23)C[C@@H](OCc2ccc(CO)cc2)O1)N1CCN(Cc2ccccc2)CC1	n	n	n	n	n	n	x
Nc1ccc(S(=O)(=O)NN=Cc2ccccc2[N+](=O)[O-])cc1	x	x	x	x	x	n	x
Cc1oc(-c2ccoc2)nc1CN(CC1CCC(=O)N1)C(C)C (stereo unspecified)	n	n	n	n	n	n	x
Cc1c(NC(=O)C(C)Oc2ccc(Br)cc2)c(=O)n(-c2ccccc2)n1C (stereo unspecified)	n	n	x	x	x	n	x
O=c1c2ccccc2oc2ccc(-c3ccc4[nH]ccc4c3)cc12	n	n	n	n	x	n	n
O=c1cc(-c2ccccc2Cl)oc2cccc(O)c12	n	n	n	n	n	n	x
O=C(Nc1ccc(S(=O)(=O)Nc2ccccc2)cc1)c1ccc(CN2CCOCC2)cc1	64.4	n	n	n	n	n	64.7
CCN(CC)c1ccc(/C=C/c2ccc3ccc(OC)cc3[n+]2CC)cc1	93	n	n	n	n	n	70
N/C(=N\OC(=O)c1ccccc1Cl)c1cccc([N+](=O)[O-])c1	n	n	n	n	n	n	n
CCOc1cc(CNCCCN2CCOCC2)cc(Br)c1OCC(=O)Nc1cccc(C(F)(F)F)c1	60.4	n	n	n	n	n	n
O=C(CNC(=O)c1ccc(Cl)cc1Cl)OCc1nnc(-c2ccccc2)o1	n	n	n	n	x	n	x
CCOc1cc(/C=N\O)cc(Cl)c1OCC	n	n	n	n	n	n	x
Cc1nc(-c2ccc(F)cc2)c(CC(=O)N(C)CC(=O)Nc2ccc(Br)cc2C)s1	n	n	n	n	x	n	x
Cc1c(C(=O)N/N=C/c2ccc(Cl)cc2)[nH]c2ccc(Cl)cc12	52	n	n	n	n	n	51
O=[N+]([O-])c1ccc(NC(=S)N/C(=N/CS(=O)(=O)c2ccccc2)c2ccccc2)cc1	n	n	n	n	n	n	x
CC(C)NC(=O)NC(=O)COc1ccc(Br)cc1Br	n	n	n	n	n	n	n
Cc1ccnc(NC(=O)c2oc3ccccc3c2C)c1	n	n	n	n	x	n	n
CCOC(=O)C(C(=O)OCC)C(c1ccccc1)N1CCN(c2ccccc2)CC1 (stereo unspecified)	x	x	x	x	x	n	x
NC(CCC(=O)NC(CS)C(=O)NCC(=O)O)C(=O)O (stereo unspecified)	x	x	x	x	x	n	x
SMILES	Jurkat NFkB inh	697 NFkB inh	aSyn 5UTR inh	ANO1 block	KLF5 inh	ANO1 activ	Jurkat NFkB conf
CC(C)(C)NC(=O)NC(=O)COC(=O)CNS(=O)(=O)c1ccc(Br)cc1Cl	n	n	n	n	n	n	x
CCC(O)C1CCN(C(=O)c2cc(COc3ccc(F)cc3F)on2)CC1 (stereo unspecified)	n	n	n	n	n	n	x
Cc1cccc(N2CCN(C(=O)c3ccc4[nH]c(C)c(C)c4c3)CC2)c1C	56	n	x	x	x	n	52
O=C(Nc1ccc(C2SCCS2)cc1)c1ccccc1	n	n	n	n	n	x	n
Brc1ccc(-c2nc3ccccc3s2)s1	n	n	n	n	n	n	n
CCCCn1cnc2c(c(-c3ccccc3)c(-c3ccccc3)n2Cc2ccco2)c1=N	81	n	n	100	n	n	n
Cn1cccc1C(=O)C(=O)Nc1cccc(Cl)c1Cl	n	n	n	n	n	n	n
CCCCn1c2c(c(=N)c3c1CCC3)CCC2	58	n	x	n	n	n	48
O=C(c1cc2cc3ccc(Cl)cc3nc2o1)N1CCCCCC1	n	n	n	n	n	n	n
O=C(CCN1C(=O)c2ccccc2C1=O)Oc1ccc2ccccc2c1	n	n	n	n	n	n	x
CCCCCCCOc1ccc(OC(=O)c2ccncc2)cc1	80	n	n	n	n	n	55
COc1ccc(Br)c(C(=O)Nc2nc3ccccc3[nH]2)c1	n	n	n	n	n	n	x
O=C(Nc1ccc2c(c1)CCC2)c1cccs1	n	n	n	n	n	n	n
CC(=O)Nc1ccc(S(=O)(=O)N2c3ccccc3C(C)=CC2(C)C)cc1	62	n	121	n	93	n	53
O=C(Cc1ccc(Cl)cc1)Nc1ccc(-c2cc3ccccc3oc2=O)c(Cl)c1	59	n	96	n	n	n	n
COc1cc(OC)c(NC(=O)CN(C)S(=O)(=O)c2ccc(-c3ccc(=O)[nH]n3)s2)cc1Cl	n	n	n	n	n	n	x
Cc1ccccc1NC(=S)c1ccc2ccccc2n1	n	n	n	n	n	n	x
CCOc1ccc(/C=N/NC(=O)c2[nH]c3ccc(C)cc3c2C)cc1	n	n	n	n	n	n	x
CCC1(c2ccc(C)cc2)NC(=O)N(C(C)C(=O)Nc2ccc(N3CCOCC3)cc2)C1=O (stereo unspecified)	n	n	x	x	x	n	x
CCOc1ccc(S(=O)(=O)NC(C)C(=O)NCc2ccc3c(c2)OCO3)cc1 (stereo unspecified)	n	n	n	n	n	n	x
CCn1cc(C(=O)NC2CCCc3c2cnn3-c2cccc(C)c2C)cn1 (stereo unspecified)	74	n	n	n	n	n	66
Cc1ccc(NC(=O)Nc2ccnc(-c3cccnc3)n2)cc1	62	n	110	n	n	n	47
O=C(CCN1C(=O)/C(=C\c2ccccc2Cl)SC1=S)Nc1cccnc1	n	n	n	n	n	n	x
COc1ccc(C(=O)Nc2nc3cc4c(cc3s2)OCO4)c(OC)c1	n	n	n	n	n	n	n
CCn1nc(C)cc1C(=O)N1CCCC(C(=O)c2ccc(OC)cc2C)C1 (stereo unspecified)	n	n	n	n	n	n	x
SMILES	Jurkat NFkB inh	697 NFkB inh	aSyn 5UTR inh	ANO1 block	KLF5 inh	ANO1 activ	Jurkat NFkB conf
COc1cccc2sc3ccc(C#CC4(O)CCCCC4)cc3c(=O)c12	n	n	n	n	n	n	n
O=C(Nc1ccc(-c2nc3ccc(NC(=O)c4cccs4)cc3[nH]2)cc1)c1cccs1	91	n	122	n	n	n	n
c1ccc(N2CCN(c3cnc4ccccc4n3)CC2)cc1	n	n	n	n	n	n	n
Cc1ccc(NC(=O)C(c2ccccc2)C2CCCC2)cc1 (stereo unspecified)	x	x	n	x	n	n	x
COc1ccc(NC(=S)NNC(=O)c2ccccc2OC(F)F)cc1	53	n	n	n	n	n	n
CCN(CC(=O)Nc1ccccc1OC)C(=O)CN1C(=O)NC(C)(c2ccc3ccccc3c2)C1=O (stereo unspecified)	x	x	x	x	x	n	x
